Data: the supplement of paper PMC3334620
Whole data set: some 33,000 sequences, median “E-score (-0.5 to 0.5)” near -0.013, cut for the highest 2% near 0.3. Many of the other results were omitted from the sample, so the highest values are more common in it than they were.

Target: T1, Msn1 (UniProt P22148)
T1 sequence: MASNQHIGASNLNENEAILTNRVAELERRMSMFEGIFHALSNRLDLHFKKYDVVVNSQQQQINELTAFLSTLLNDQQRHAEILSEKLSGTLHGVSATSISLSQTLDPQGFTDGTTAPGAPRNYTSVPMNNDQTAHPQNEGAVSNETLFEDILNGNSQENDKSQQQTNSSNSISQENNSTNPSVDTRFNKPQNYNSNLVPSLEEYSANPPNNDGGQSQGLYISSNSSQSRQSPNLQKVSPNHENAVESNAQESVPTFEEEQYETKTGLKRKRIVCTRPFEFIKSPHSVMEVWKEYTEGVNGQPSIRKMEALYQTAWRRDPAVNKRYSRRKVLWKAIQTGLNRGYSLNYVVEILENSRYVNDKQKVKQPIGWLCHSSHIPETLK
Experiment: PBM E-score (8-mer binding enrichment) (E-score (-0.5 to 0.5)); higher = stronger / more preferred TF binding
Details: protein concentration: 200 nM; construct: GST-full length
Procedure: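 Universal 'all 10-mer' protein binding microarrays (Agilent AMADID 015681) probed with GST-tagged S. cerevisiae TFs (full-length or DBD) made by in vitro transcription/translation (PURExpress), about 100-200 nM. Bound TF was detected with fluorescent anti-GST. Each ungapped 8-mer (which stands for itself and its reverse complement) is scored by the PBM enrichment score (E-score), a modified Wilcoxon-Mann-Whitney statistic from -0.5 to +0.5, computed with the Universal PBM Analysis Suite. Scale: above 0.35 generally sequence-specific binding.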

Sequence | PBM E-score
CTCATGTC | 0.27
CTATGTTC | 0.103
ATCGCTAG | 0.022
CCTTGCCG | -0.0395
AGGCGGTG | -0.217
GAAGGATA | -0.142
TAAGAGTA | 0.0785
CTCAGACC | -0.138
AAGTATGC | -0.0157
ATTGTCAG | 0.218
AAGTCCGG | 0.22
CCAAAAAC | 0.0933
TAGTTTGA | 0.113
CATGTCAC | 0.291
TACAAAAA | 0.264
AAGACAAC | 0.221
AATGGACG | 0.185
ATTGTTTG | 0.202
CCCGACAC | -0.0956
CATATTAA | 0.32
CTGGGGTC | -0.217
TAGGACTA | 0.257
GGTGCGGA | -0.047
GGCGGACA | 0.273
CTGTCAAA | 0.0466

Sequence | PBM E-score
AGGACACG | 0.467
GTCAGAGA | 0.0303
ACAGGACT | -0.0485
GCCTGACC | -0.234
AGGGCCAT | -0.246
CCGCTTCC | -0.183
GCGGTAGC | 0.041
ATAAAATG | 0.341
AAAAGTCA | 0.194
AAACTGCT | -0.222
GTCCGGGA | 0.336
GCATTTCA | 0.0826
AGGACTAA | 0.309
AAACGTCT | 0.24
CTGACAAC | 0.108
GCTCCCTA | -0.334
AACAATTA | 0.165
CGATGCAC | -0.295
CGACCTGA | 0.0583
CTCCTTAA | -0.0988
GGAGTTAA | 0.0335
AAAGATCC | -0.12
GCAAATTA | -0.0115
CATGTCCG | 0.436
AAAATGGG | 0.182

Sequence | PBM E-score
CGTTGTCA | -0.023
CACGGACC | 0.0127
GATTTGCA | 0.0983
ACAAACAA | 0.277
ATATGACC | -0.0751
AAATGTCA | 0.456
CCTTTGTA | 0.163
CGCAGACG | 0.0312
GACCATTA | 0.0825
GGTGGACA | 0.325
TGTCTTAA | 0.375
AAGGGACT | 0.0205
ATATGGAG | 0.12
AGAGGTCG | -0.105
AATTGGAT | 0.157
CTCTTGTA | 0.035
CATATGTC | 0.449
GGAGCTCA | -0.0253
TTATTAAA | 0.29
GACCTATC | 0.0973
ACGTCATA | 0.235
ACAAATAA | 0.307
CATGGACC | -0.0789
ATACGACA | 0.133
AGTGTCCC | 0.375

Sequence | PBM E-score
GAGACAAC | 0.203
AATTTGAC | 0.194
AGTCGAGA | 0.0774
ATCGTGCA | 0.125
GAGGAGCA | -0.184
ATTAGTCG | 0.16
GCATGACA | 0.199
GGAGGACA | 0.4
AAGTCCTC | 0.244
ATATTCGG | 0.11
AGGGACGC | -0.0191
CTCCGGAA | 0.0926
ACGCGCGC | 0.196
GGACATCA | 0.396
GACATAAC | 0.396
GCGGCCGA | -0.0302
ATGGACCA | 0.114
TATTTTGA | 0.033
CCACCCAG | -0.0137
CCTGGACG | -0.182
ATAGACAT | 0.428
CTATTTCC | 0.063
CAGAAATA | 0.0248
AACATTGC | -0.162
AGTACATA | 0.221

Sequence | PBM E-score
TATTGAGA | 0.208
GCCGGACC | -0.0867
ATGTCTCG | 0.333
CAATGTAG | -0.109
CTGTCCTA | 0.346
GTGACAAA | 0.423
ACTTCCAG | -0.219
AGACAATA | 0.428
CACTTGTC | 0.408
ATCCTAGA | -0.0654
AATATTGG | -0.0454
CCCGACAG | 0.052
ACATGTCC | 0.48
AAGCAAGT | 0.00084
CTTTTGAC | 0.0513
TAAGATAA | 0.0274
CGGGACGA | 0.115
CGTAGCAC | -0.0105
CAAGGGCG | -0.191
CTGTGAGA | 0.00231
CTTCAGGC | -0.0893
ATCCGAAG | 0.0243
AGCAGACA | 0.0142
GCTTTAGA | -0.0753
CTTGGCCA | -0.0402

Sequence | PBM E-score
CCGTCCTA | -0.0332
CTGAGACA | 0.319
CAAATTTG | 0.32
GAGCCTTA | -0.168
ATGTCATC | 0.341
CCCTGCTC | -0.172
CAATGTAC | 0.195
AAATGGAT | -0.0165
GACAAGCA | 0.278
TAGGGTGA | -0.1
ATGGACAT | 0.484
AGATCGCT | -0.0127
GGACATGA | 0.467
CTCTGATA | 0.112
AATGTACA | 0.294
ATCCGAGA | 0.187
CGAAACCG | 0.0338
CTGCTACC | -0.0604
CAGACAAA | 0.451
ACAAGGAG | 0.0113
AATATGTC | 0.478
GGGACATA | 0.488
ATTTAATG | 0.202
CGTACCAA | 0.182
GAATGACA | 0.34

Sequence | PBM E-score
CATGACAC | 0.193
CAAATGTC | 0.471
GCCGGTCC | -0.233
AGTGCTCA | -0.229
AGATCCTC | -0.125
GATGTCTA | 0.239
AATGTACT | 0.364
ATCGGACG | 0.00151
TCATCCGA | 0.183
GGAACAAC | 0.0504
CGACTTTA | 0.201
AAAAAAGC | -0.0879
ATATATTC | 0.163
TCAGCTCA | -0.149
GACAAAAA | 0.466
ATGACAAG | 0.298
CGTCCCGC | 0.0266
ATTTGTAG | 0.162
CGCGGTCC | -0.0855
ACAAAATC | 0.352
CCGACTGC | -0.00611
CAGACATA | 0.366
GATGGTCA | -0.0299
ATTAAAAA | 0.327
AGGTGTCC | 0.263
